# Results from PubChem BioAssay (NCATS).
# Where “and” joins values, the source holds several entries; their conditions need not be identical. Equal entries are not always repeated. Inconclusive results are not listed. Calls of active or inactive are those of the source. Unless noted, calls follow the shape of the dose curve; as a rule, active = well fitted curve in either direction with a large enough effect (not every such curve was filed as active); inconclusive = small, poorly fitted or top-dose-only effect, or another doubt; inactive = flat fitted curve, though single readings scatter.
# Experiments:
# [1] = target: Lysosomal acid glucosylceramidase (Homo sapiens) (UniProt P04062); assay: Glucocerebrosidase-p2 (AID 348; in the data active = potency below about 10 µM; also: potency is read from the fitted curve at half-maximal effect); details: purified GBA, blue fluorogenic substrate, 40 min
# Outline: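 Normal human glucocerebrosidase (0.2 nM) with blue fluorogenic substrate (80 uM final) in citrate/phosphate pH 5.9 with 10mM sodium taurocholate, 0.01% tween-20; 40 min RT, NaOH/glycine stop; fluorescence Ex 365/Em 440; AC50 from a titration from 0.6 nM upwards.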
# [2] = AP1 Signaling Pathway (AID 357); details: ME-180 AP-1-bla reporter, EGF-induced, beta-lactamase ratio, 5 h; also: % is scaled to controls: 0 for no effect and ±100 for the full control effect
# Outline: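 ME-180 cells with beta-lactamase reporter under AP-1 response element, stimulated with EC50 EGF; compounds tested in titration series, 5 h at 37 °C. CCF4 substrate added 2.5 h at room temperature; 460/530 nm emission ratio gave %activity and AC50.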
# [3] = target: Cytochrome P450 1A2 (Homo sapiens) (UniProt P05177); assay: p450-cyp1a2 (AID 410; calls by dose curve; also: potency is read from the fitted curve at half-maximal effect)
# Outline: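 O-Demethylation of luciferin 6' methyl ether by human CYP1A2 is monitored as luciferase luminescence. Substrate sits at Km (100uM); enzyme is 20nM. Values are scaled to 57 uM furafylline as maximal inhibition.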
# [4] = NFAT Signaling Pathway (AID 444); details: Jurkat NFAT-bla M1, carbachol, beta-lactamase ratio, 5 h; at 7.69 µM (top of the series) unless noted;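 also: carbachol stimulus at about its EC50 of 1 µM final; % is scaled to controls: 0 for no effect and ±100 for the full control effect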
# Outline: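 Jurkat cells with NFAT-driven β-lactamase reporter and co-expressed M1 receptor, stimulated with carbachol (final 1 uM, ~EC50), compound titration, 5 h at 37 °C. CCF4 loaded 1 h at RT; 460/530 nm ratio gave %activity and AC50.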
# [5] = Stat Signaling Pathway (AID 446); details: ME-180 (cervical carcinoma) SIE beta-lactamase reporter, IL-6 stimulated, 5 h;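 also: ME-180 cervical cancer cells given 40 pM IL-6 alongside compound; SIE-controlled beta-lactamase reporter measured as 460/530 nm FRET emission ratio; % is scaled to controls: 0 for no effect and ±100 for the full control effect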
# Outline: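 FRET read-out (405 nm excitation, 460/530 nm emission) of a beta-lactamase reporter under a STAT-inducible element in ME-180 cervical carcinoma cells. Cells with compound receive 40 pM IL-6 for 5 h. Values are normalised to AC90 stimulation and AC90 JAK-inhibitor controls.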
# [6] = target: Glucocorticoid receptor (Homo sapiens) (UniProt P04150); assay: GR-GFP Redistribution (AID 450;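 active = compounds whose dose series gives a full or clear partial fitted curve of increased nuclear translocation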; also: potency is read from the fitted curve at half-maximal effect); details: U2OS GR-GFP nuclear translocation, laser cytometry, 2 h
# [7] = target: Glucocorticoid receptor (Homo sapiens) (UniProt P04150); assay: GR-EFC Redistribution (AID 451; calls by dose curve; also: potency is read from the fitted curve at half-maximal effect); details: CHO-K1 GR-EFC translocation, beta-gal luminescence, 2 h
# Outline: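 CHO-K1 cells expressing nuclear EA and GR-ED fragments of b-gal; compounds titrated up to 46 uM final, 2 h at 37 C. GR nuclear translocation read as complemented b-gal luminescence after 1 h RT detection.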
# [8] = target: Mitogen-activated protein kinase 10 (Mus musculus) (UniProt Q61831); assay: JNK3 AlphaScreen Assay (AID 530);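 also: kinase came from lysate of stimulated human HepG2 cells; signal reports phosphorylation of biotinylated GST-cJun 1-79 at Ser73 with 10 µM ATP; % is scaled to controls: 0 for no effect and ±100 for the full control effect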
# Outline: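 Activity was read by AlphaScreen after JNK3-containing HepG2 lysate (cytokine pre-activated) phosphorylated biotinylated GST-cJun with 10 uM ATP at room temperature. Phospho-Ser73 cJun antibody with Protein-A acceptor beads provided detection.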
# [9] = target: 3',5'-cyclic-AMP phosphodiesterase 4B (Homo sapiens) (UniProt Q07343); assay: qHTS Assay for Inhibitors of PDE-IV (AID 607; active = well fitted activation curve with a large enough effect in the main read-out, with a control signal flat, not every such curve was filed as active; also: % of control where 0% means no effect)
# Outline: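 Cell-based read-out of cAMP via a modified cyclic nucleotide-gated channel and membrane potential dye (535/590 nm) in HEK293 cells expressing PDE4 endogenously. Compounds tested up to 22.9 uM final; 100 uM RO 20-1724 reference.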
# [10] = target: Cytochrome P450 2C9 (Homo sapiens) (UniProt P11712); assay: qHTS Assay for Inhibitors and Substrates of Cytochrome P450 2C9 (AID 883; active = well fitted curve in the direction sought with a large enough effect; an effect the other way counts as inactive or inconclusive; also: % is scaled to controls: 0 for no effect and ±100 for the full control effect; nearly all actives have a fitted effect of over 60% in size)
# Outline: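 10nM CYP2C9 + 100uM Luciferin-H (=KM), 25mM KPO4; cpd 10 min 37C; NADPH regen, 60 min 37C; stop/detect with P450 Glo-Buffer 20 min; luminescence. Norm. to 57uM sulphaphenazole as full inhibition.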
# [11] = qHTS Assay for Lipid Storage Modulators (AID 1519; calls by dose curve); details: Drosophila S3 cells, BODIPY lipid droplet/cell ratio, laser cytometry, cells loaded with oleic acid
# Outline: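 Cells seeded at 5,000 per well were treated with compounds over a concentration series and loaded with oleic acid (400 uM, as added). Lipid droplet fluorescence (488 nm excitation, 500-530 nm channel) was read by laser-scanning cytometry and normalized to 20 uM Triacsin C.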
# [12] = target: Cytochrome P450 3A4 (Homo sapiens) (UniProt P08684); assay: qHTS Assay for Inhibitors and Substrates of Cytochrome P450 3A4 (AID 884; active = well fitted curve in the direction sought with a large enough effect; an effect the other way counts as inactive or inconclusive; also: % is scaled to controls: 0 for no effect and ±100 for the full control effect; nearly all actives have a fitted effect of over 50% in size)
# Outline: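 Luminescent readout of luciferin produced by CYP3A4 (20 nM) dealkylation of Luciferin-PPXE, 25 uM (its KM). NADPH-driven reaction ran 60 min at RT after 10 min compound preincubation; data scaled to 57 uM ketoconazole as 100% inhibition.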
# [13] = Confirmation and Secondary Assay for Modulators of Hemoglobin Beta Chain Splicing at IVS2 654 locus (AID 910; active = well fitted curve in the direction sought with a large enough effect; an effect the other way counts as inactive or inconclusive;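 also: HeLa cells stably carrying EGFP split by mutant beta-globin IVS2-654 intron; % of control where 0% means no effect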)
# Outline: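 HeLa cells stably expressing EGFP interrupted by β-globin IVS2-654 intron, seeded overnight in Opti-MEM/2% FCS, then treated 2 days at 37 °C. Restored splicing read as total peak GFP intensity per well by laser scanning cytometry (488 nm excitation, 500–520 nm emission); 500 nM antisense PNA as control.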
# [14] = Confirmation and Secondary Assay for Modulators of Hemoglobin Beta Chain Splicing at IVS2 705 locus (AID 930; active = well fitted curve in the direction sought with a large enough effect; an effect the other way counts as inactive or inconclusive;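 also: HeLa cells stably expressing the EGFP-705 splicing reporter; GFP fluorescence per well restored by corrected splicing of the IVS2-705 intron in EGFP; % of control where 0% means no effect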)
# Outline: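 Splice-correction reporter: EGFP cDNA split by beta-globin intron 2 bearing the 705 mutation, stably in HeLa. Compound incubation 2 days, 37C; fluorescent objects 5-250 µm summed per well.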
# [15] = target: Ubiquitin carboxyl-terminal hydrolase 1 (Homo sapiens) (UniProt O94782); assay: Inhibitors of USP1/UAF1: Pilot qHTS (AID 504865; active = well fitted curve in the direction sought with a large enough effect; an effect the other way counts as inactive or inconclusive;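 also: rhodamine fluorescence freed from ubiquitin-rhodamine substrate followed over time; top concentration of the series differs between compounds; % is scaled to controls: 0 for no effect and ±100 for the full control effect; nearly all actives have a fitted effect of over 35% in size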)
# Outline: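 In 50mM HEPES pH 7.8 containing 0.5mM EDTA, 1mM TCEP, 0.1 mg/ml BSA and 0.01% Tween-20, 1nM USP1/UAF1 is exposed to compound for 15 min, then Ub-Rho (150nM final) is added and fluorescence is read over time.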
# [16] = target: Cytochrome P450 3A4 (Homo sapiens) (UniProt P08684); assay: qHTS Assay for Activators of Cytochrome P450 3A4 (AID 885; active = well fitted curve in the direction sought with a large enough effect; an effect the other way counts as inactive or inconclusive; also: nearly all actives have a fitted effect of over 65% in size)
# Outline: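 Luminescent readout of luciferin formed from 25 uM Luciferin-PPXE (KM level) by 20 nM CYP3A4 in 200 mM KPO4, with 60 min NADPH-driven reaction at room temperature after 10 min compound exposure. Ketoconazole (57 uM) defined 100% inhibition.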
# [17] = target: Cytochrome P450 2D6 (Homo sapiens) (UniProt P10635); assay: qHTS Assay for Inhibitors and Substrates of Cytochrome P450 2D6 (AID 891; active = well fitted curve in the direction sought with a large enough effect; an effect the other way counts as inactive or inconclusive; also: potency is read from the fitted curve at half-maximal effect; nearly all actives have a fitted effect of over 60% in size)
# Outline: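 Luminescent read-out of luciferin formed by 5 nM human CYP2D6 demethylating 30 uM Luciferin-ME EGE (Km level) over 60 min at room temperature after NADPH regeneration addition. Data normalized to full inhibition by 1.43 uM quinidine.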
# [18] = qHTS profiling for inhibitors of Plasmodium falciparum proliferation (AID 504749; active = well fitted curve in the direction sought with a large enough effect; an effect the other way counts as inactive or inconclusive;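 also: 0% = DMSO vehicle and full inhibition = artemisinin control; nearly all actives have a fitted effect of over 60% in size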); details: P. falciparum in erythrocytes, SYBR Green DNA, 72 h, at 28.7 µM (top of the series)
# Outline: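 Each compound contacts P. falciparum-infected red blood cells for 72 h at 37 C; lysis buffer (Tris, EDTA, saponin, Triton X, SYBR Green I) is added and fluorescence measured next morning; values normalized to controls.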
# [19] = at 7.69 µM (top of the series) unless noted
# [20] = measured here: cell count channel max response
# [21] = measured here: lipid channel max response
# Cytochrome P450 1A2 (Homo sapiens), sequence (P05177 whole entry, looked up): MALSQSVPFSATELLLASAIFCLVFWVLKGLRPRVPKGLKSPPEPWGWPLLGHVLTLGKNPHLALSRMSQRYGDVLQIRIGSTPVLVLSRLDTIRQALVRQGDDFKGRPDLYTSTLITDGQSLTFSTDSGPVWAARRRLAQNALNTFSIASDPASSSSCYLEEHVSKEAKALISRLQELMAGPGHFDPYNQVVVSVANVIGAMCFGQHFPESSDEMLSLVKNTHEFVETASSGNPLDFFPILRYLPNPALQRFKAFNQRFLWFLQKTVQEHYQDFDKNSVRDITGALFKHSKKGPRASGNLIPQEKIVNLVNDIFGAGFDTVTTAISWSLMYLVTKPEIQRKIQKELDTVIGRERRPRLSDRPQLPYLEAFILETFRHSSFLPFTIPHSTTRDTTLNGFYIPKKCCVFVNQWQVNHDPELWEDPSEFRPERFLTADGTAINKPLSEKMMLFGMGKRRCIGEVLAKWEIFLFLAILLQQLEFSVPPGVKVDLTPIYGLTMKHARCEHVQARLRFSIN
# Lysosomal acid glucosylceramidase (Homo sapiens), sequence (P04062 whole entry, looked up): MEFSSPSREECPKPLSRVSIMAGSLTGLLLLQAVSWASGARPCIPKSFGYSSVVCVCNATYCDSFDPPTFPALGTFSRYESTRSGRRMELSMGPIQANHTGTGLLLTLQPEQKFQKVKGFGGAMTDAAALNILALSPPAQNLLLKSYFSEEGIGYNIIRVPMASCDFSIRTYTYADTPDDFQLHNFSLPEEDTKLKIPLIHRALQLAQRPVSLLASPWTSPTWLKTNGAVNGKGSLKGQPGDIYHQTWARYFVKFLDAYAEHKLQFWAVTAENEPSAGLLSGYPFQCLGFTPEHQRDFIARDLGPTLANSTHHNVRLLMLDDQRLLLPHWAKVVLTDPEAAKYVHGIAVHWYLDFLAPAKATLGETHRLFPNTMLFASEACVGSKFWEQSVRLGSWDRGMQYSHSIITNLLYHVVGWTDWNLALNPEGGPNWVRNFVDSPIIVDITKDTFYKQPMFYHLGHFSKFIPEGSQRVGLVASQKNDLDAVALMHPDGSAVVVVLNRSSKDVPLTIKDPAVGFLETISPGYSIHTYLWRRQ
# 3',5'-cyclic-AMP phosphodiesterase 4B (Homo sapiens), sequence (Q07343 whole entry, looked up): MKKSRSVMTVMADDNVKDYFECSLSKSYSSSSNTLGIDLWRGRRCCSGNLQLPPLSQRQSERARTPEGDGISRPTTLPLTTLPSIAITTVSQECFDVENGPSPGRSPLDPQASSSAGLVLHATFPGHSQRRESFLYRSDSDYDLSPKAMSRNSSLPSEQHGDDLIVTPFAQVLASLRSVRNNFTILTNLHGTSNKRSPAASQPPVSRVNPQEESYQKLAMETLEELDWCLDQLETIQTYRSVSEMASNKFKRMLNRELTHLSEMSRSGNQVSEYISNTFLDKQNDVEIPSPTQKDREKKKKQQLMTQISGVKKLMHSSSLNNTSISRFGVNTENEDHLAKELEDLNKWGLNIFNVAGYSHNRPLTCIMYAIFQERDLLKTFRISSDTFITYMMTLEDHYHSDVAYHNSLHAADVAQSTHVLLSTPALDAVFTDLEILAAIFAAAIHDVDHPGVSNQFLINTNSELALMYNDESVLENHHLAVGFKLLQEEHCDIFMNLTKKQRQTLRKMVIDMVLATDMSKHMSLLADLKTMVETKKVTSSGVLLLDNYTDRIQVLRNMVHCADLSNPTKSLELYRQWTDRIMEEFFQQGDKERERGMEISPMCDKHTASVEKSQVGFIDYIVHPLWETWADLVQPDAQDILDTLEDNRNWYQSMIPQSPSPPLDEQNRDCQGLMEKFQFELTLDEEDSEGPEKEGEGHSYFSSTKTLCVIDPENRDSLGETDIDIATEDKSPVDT
# Glucocorticoid receptor (Homo sapiens), sequence (P04150 whole entry, looked up, the tested form may be a part): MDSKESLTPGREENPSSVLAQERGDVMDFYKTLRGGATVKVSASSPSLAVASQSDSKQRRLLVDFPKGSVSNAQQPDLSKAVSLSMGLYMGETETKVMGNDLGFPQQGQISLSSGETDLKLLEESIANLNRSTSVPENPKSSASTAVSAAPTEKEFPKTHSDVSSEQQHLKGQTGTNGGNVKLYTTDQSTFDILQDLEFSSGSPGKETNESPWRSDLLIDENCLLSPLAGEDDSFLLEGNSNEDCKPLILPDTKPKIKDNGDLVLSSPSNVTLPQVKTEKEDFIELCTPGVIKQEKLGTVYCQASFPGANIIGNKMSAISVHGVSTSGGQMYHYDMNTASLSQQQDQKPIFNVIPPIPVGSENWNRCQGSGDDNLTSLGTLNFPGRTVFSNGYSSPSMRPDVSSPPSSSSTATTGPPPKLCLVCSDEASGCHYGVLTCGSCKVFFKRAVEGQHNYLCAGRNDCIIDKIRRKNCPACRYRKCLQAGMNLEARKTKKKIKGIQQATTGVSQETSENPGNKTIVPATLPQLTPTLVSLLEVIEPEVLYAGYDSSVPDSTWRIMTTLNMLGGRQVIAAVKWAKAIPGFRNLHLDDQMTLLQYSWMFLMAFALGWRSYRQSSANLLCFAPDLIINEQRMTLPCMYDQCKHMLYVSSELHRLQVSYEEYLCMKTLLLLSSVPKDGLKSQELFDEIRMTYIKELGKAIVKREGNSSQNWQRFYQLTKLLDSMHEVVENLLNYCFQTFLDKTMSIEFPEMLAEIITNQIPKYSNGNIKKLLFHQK
# Cytochrome P450 3A4 (Homo sapiens), sequence (P08684 whole entry, looked up): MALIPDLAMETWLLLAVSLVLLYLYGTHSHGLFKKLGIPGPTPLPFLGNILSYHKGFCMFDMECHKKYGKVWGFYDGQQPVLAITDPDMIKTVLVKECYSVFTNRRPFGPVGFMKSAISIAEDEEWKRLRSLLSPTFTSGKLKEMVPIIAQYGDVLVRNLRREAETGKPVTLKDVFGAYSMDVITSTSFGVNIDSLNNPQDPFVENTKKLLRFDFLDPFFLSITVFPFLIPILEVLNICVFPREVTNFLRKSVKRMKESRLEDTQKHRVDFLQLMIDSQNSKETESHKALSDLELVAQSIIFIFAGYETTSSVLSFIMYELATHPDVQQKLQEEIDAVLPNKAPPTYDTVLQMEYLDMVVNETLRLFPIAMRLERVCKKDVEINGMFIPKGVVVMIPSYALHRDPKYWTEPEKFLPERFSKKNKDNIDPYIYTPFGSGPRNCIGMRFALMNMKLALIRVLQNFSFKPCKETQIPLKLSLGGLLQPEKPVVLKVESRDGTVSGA
# Ubiquitin carboxyl-terminal hydrolase 1 (Homo sapiens), sequence (O94782 whole entry, looked up): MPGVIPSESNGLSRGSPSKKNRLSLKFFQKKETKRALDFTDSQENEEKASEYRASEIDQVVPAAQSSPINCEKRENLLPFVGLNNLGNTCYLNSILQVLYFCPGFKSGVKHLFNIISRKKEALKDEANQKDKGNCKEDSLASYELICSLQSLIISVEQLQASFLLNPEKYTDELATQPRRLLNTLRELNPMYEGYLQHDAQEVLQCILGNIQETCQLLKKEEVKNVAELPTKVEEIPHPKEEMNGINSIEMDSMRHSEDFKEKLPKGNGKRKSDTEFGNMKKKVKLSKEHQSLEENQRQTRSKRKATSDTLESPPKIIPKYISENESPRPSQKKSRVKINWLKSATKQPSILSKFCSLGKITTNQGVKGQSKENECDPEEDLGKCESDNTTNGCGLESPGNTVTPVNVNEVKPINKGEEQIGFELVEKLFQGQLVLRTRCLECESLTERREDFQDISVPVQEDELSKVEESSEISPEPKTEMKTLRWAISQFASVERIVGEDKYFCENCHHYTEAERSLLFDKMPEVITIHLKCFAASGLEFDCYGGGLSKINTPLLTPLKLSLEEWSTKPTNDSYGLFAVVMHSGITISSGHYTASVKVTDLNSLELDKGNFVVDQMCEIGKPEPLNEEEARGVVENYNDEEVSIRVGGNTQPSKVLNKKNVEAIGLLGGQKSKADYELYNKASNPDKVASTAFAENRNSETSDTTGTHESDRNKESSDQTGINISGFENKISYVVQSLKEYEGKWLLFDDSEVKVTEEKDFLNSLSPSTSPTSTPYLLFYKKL
# Cytochrome P450 2C9 (Homo sapiens), sequence (P11712 whole entry, looked up): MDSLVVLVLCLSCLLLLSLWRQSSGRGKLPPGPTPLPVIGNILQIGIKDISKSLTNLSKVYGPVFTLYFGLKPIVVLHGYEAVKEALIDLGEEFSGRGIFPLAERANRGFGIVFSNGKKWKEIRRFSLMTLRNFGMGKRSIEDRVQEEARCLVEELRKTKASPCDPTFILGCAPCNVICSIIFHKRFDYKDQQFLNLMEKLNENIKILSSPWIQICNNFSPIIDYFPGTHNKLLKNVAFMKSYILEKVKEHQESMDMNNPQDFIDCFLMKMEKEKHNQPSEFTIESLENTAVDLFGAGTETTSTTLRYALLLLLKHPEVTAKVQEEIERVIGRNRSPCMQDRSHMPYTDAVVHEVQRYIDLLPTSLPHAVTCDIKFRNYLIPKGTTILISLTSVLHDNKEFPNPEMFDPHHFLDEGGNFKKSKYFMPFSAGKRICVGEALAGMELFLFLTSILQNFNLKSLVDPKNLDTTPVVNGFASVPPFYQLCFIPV
# Cytochrome P450 2D6 (Homo sapiens), sequence (P10635 whole entry, looked up): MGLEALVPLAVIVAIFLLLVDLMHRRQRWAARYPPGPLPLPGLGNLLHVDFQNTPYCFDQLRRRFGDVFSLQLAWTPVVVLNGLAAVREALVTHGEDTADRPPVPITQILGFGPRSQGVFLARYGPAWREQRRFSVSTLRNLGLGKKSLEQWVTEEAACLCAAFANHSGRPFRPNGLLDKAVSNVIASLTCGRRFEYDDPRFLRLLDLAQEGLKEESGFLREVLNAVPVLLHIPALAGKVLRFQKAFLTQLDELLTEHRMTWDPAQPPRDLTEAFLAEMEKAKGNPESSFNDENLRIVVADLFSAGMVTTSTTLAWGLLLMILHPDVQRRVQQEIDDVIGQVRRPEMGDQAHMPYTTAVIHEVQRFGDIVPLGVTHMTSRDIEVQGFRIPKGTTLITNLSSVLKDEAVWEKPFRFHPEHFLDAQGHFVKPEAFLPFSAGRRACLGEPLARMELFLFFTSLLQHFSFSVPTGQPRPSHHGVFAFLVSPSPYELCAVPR
structure (smiles),measurement,setting,value
N#CCCn1c(=O)cnc2cnc(N3CCNCC3)nc21,Potency,[1],> 11.4 µM (inactive)
same,"activity change, negative = inhibition",[2]; [19],-10.6% (inactive)
same,Potency,[3],12.6 µM (active)
same,"activity change, negative = inhibition",[4],3.67% (inactive)
same,"activity, negative = inhibition",[5]; [19],-12.7% (inactive)
same,Potency,[6],> 9.22 µM (inactive)
same,Potency,[7],> 46 µM (inactive)
same,Potency,[8],inactive
same,Potency,[9],inactive
same,Potency,[10],inactive
same,"activity change, negative = inhibition",[11]; at 57.5 µM (top of the series),4.17% (inactive)
same,max response,[11]; [20],14.3%
same,max response,[11]; [21],19.4%
Cc1occc(=O)c1O,Potency,[8],inactive
same,Potency,[12],inactive
same,Potency,[13],inactive
same,outcome,[14],inactive
same,"activity change, negative = inhibition",[11]; at 57.5 µM (top of the series),8.81% (inactive)
same,max response,[11]; [20],0.823%
same,max response,[11]; [21],13.2%
same,Potency,[15],inactive
COc1cccc(Nc2ncc3nc(C)c(=O)n(CCC#N)c3n2)c1,Potency,[1],> 11.4 µM (inactive)
same,"activity change, negative = inhibition",[2]; [19],-18.4% (inactive)
same,Potency,[3],1.26 µM (active)
same,"activity change, negative = inhibition",[4],4.34% (inactive)
same,"activity, negative = inhibition",[5]; [19],-8.39% (inactive)
same,Potency,[6],> 9.22 µM (inactive)
same,Potency,[7],> 46 µM (inactive)
same,Potency,[8],inactive
same,Potency,[9],inactive
same,Potency,[16],inactive
same,"activity change, negative = inhibition",[11]; at 57.5 µM (top of the series),-10.8% (inactive)
same,max response,[11]; [20],-22.6%
same,max response,[11]; [21],-28.8%
COCCNc1nc(-c2cccc(OC)c2)nc2ccccc12,Potency,[1],> 11.4 µM (inactive)
same,"activity change, negative = inhibition",[2]; [19],-3.79% (inactive)
same,Potency,[3],0.2 µM (active)
same,"activity change, negative = inhibition",[4],0.846% (inactive)
same,"activity, negative = inhibition",[5]; [19],-13.7% (inactive)
same,Potency,[6],> 46 µM (inactive)
same,Potency,[7],> 46 µM (inactive)
same,Potency,[8],inactive
same,Potency,[16],inactive
same,Potency,[13],inactive
same,outcome,[14],inactive
same,"activity change, negative = inhibition",[11]; at 57.5 µM (top of the series),-5.01% (inactive)
same,max response,[11]; [20],5.13%
same,max response,[11]; [21],-0.48%
Cc1cccc(CNc2ccnc(-c3ccccc3CN(C)C)n2)c1,Potency,[1],11.5 µM (inactive)
same,"activity change, negative = inhibition",[2]; [19],-18% (inactive)
same,Potency,[3],3.16 µM (active)
same,"activity change, negative = inhibition",[4],-18.8% (inactive)
same,"activity, negative = inhibition",[5]; [19],-5.22% (inactive)
same,Potency,[7],> 46 µM (inactive)
same,Potency,[8],inactive
same,"activity change, negative = inhibition",[10],13.9% [at 2.29 µM] (inactive)
same,Potency,[16],inactive
same,Potency,[17],2.51 µM (active)
same,Potency,[13],inactive
same,outcome,[14],inactive
same,"activity change, negative = inhibition",[11]; at 57.5 µM (top of the series),3.61% (inactive)
same,max response,[11]; [20],-8.06%
same,max response,[11]; [21],-5.18%
same,Potency,[15],inactive
CN1[C@@H]2CC[C@H]1CC(OC(=O)[C@@H](O)c1ccccc1)C2 (stereo partly drawn),Potency,[1],> 11.4 µM (inactive)
same,"activity change, negative = inhibition",[2]; at 7.69 µM (top of the series),9.45% (inactive)
same,"activity change, negative = inhibition",[2]; at 17.2 µM (top of the series),-8.08% (inactive)
same,"activity change, negative = inhibition",[2]; at 38 µM (top of the series),-8.54% (inactive)
same,"activity, negative = inhibition",[5]; at 7.69 µM (top of the series),-3.56% (inactive)
same,"activity, negative = inhibition",[5]; at 17.2 µM (top of the series),8.85% (inactive)
same,Potency,[8],inactive
same,Potency,[9],inactive
same,"activity change, negative = inhibition",[11]; at 25.7 µM (top of the series),2.61% (inactive)
same,max response,[11]; [20],4.94%
same,max response,[11]; [21],8.69%
same,Potency,[15],inactive
same,"activity, negative = inhibition",[18]; parasite line A,-3.65% (inactive) and -0.465% (inactive)
same,"activity, negative = inhibition",[18]; parasite line B,7.89% (inactive) and -12.1% (inactive)
